The panel holds about 83,000 compounds, 20% with a hit somewhere; the sample as a whole holds those more often.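 Single-dose data. Exposure time 48 hours. Values below 10 considered active.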 Calls of active or inactive are those of the source.
Assays:
Assay in all cases: NCI-60 one-dose screen, 48 h (100 = growth as untreated, 0 = no growth, -100 = all killed)
Settings in all cases: 10 µM unless noted
SK-MEL-2 melanoma = test system: SK-MEL-2 melanoma
EKVX NSCLC = test system: EKVX NSCLC
SN12C renal = test system: SN12C renal
UO-31 renal = test system: UO-31 renal
TK-10 renal = test system: TK-10 renal
ACHN renal = test system: ACHN renal
CAKI-1 renal = test system: CAKI-1 renal
A498 renal = test system: A498 renal
CCRF-CEM leukemia = test system: CCRF-CEM leukemia
MOLT-4 leukemia = test system: MOLT-4 leukemia

Measured: growth

Cn1c(=O)c2c(c3ccccc31)OC(N)=C(C#N)C21C(=O)c2ccccc2C1=O
inactive: SK-MEL-2 melanoma 107% | EKVX NSCLC 86% | SN12C renal 90.1% | UO-31 renal 61.4% | TK-10 renal 127% | ACHN renal 97% | CAKI-1 renal 84.2% | A498 renal 82.8% | CCRF-CEM leukemia 103% | MOLT-4 leukemia 112%

CN(C)c1ccc(/C=C2/C=C(c3ccccc3)OC2=O)cc1
inactive: SK-MEL-2 melanoma 84.6% | EKVX NSCLC 109% | SN12C renal 107% | UO-31 renal 73.7% | TK-10 renal 110% | ACHN renal 97.1% | CAKI-1 renal 91.3% | A498 renal 95.8% | CCRF-CEM leukemia 52.7% | MOLT-4 leukemia 49.7%

C=C1C(=O)O[C@H]2[C@H]1CC/C(COC(=O)c1cc3cc(F)ccc3[nH]1)=C\CC[C@@]1(C)O[C@@H]21
active: SK-MEL-2 melanoma -69% | EKVX NSCLC -78.1% | SN12C renal -42% | UO-31 renal -88.1% | TK-10 renal -94.9% | ACHN renal -88.5% | CAKI-1 renal -90.8% | A498 renal -40.2% | CCRF-CEM leukemia -31.9% | MOLT-4 leukemia -16.2%

N=C(N)c1ccc(-c2ccc(-c3ccc(Cl)cc3Cl)s2)cc1F
active: SN12C renal -27.9% | UO-31 renal -90.5% | ACHN renal -100% | CAKI-1 renal -82.8% | CCRF-CEM leukemia -26.1% | MOLT-4 leukemia -47.2%
inactive: SK-MEL-2 melanoma 55.8% | EKVX NSCLC 32.4% | TK-10 renal 91.5% | A498 renal 83.7%

CC1(C)CC[C@]2(C(=O)N3CCOCC3)CC[C@]3(C)C(=CC[C@@H]4[C@@]5(C)C/C(=C/c6ccncc6)C(=O)C(C)(C)[C@@H]5CC[C@]43C)[C@@H]2C1
inactive: EKVX NSCLC 14.5% | SN12C renal 18% | UO-31 renal 11% | TK-10 renal 35.9% | ACHN renal 15.6% | CAKI-1 renal 16.7%
active: SK-MEL-2 melanoma -6.74% | A498 renal -20.3% | CCRF-CEM leukemia -6.27% | MOLT-4 leukemia -16.9%

Nc1c(C(=O)Nc2ccccn2)sc2nc3c(cc12)C(O)CCC3 (stereo not given)
inactive: SK-MEL-2 melanoma 43.8% | EKVX NSCLC 42.1% | SN12C renal 44.3% | UO-31 renal 43.6% | TK-10 renal 47.4% | ACHN renal 46.2% | CAKI-1 renal 28.9% | MOLT-4 leukemia 34%
active: A498 renal 3.12% | CCRF-CEM leukemia 6.62%

COC(=O)Cc1nc(C#N)c(N(C)C)o1
inactive: SK-MEL-2 melanoma 89.4% | EKVX NSCLC 116% | SN12C renal 90.3% | UO-31 renal 82.4% | TK-10 renal 93.3% | ACHN renal 101% | CAKI-1 renal 97.2% | A498 renal 125% | CCRF-CEM leukemia 92.9% | MOLT-4 leukemia 97.6%

Cc1ccc(Nc2nc(-c3ccc(F)cc3)c(C#N)c(=O)n2C)cc1
inactive: SK-MEL-2 melanoma 70.8% | EKVX NSCLC 54.6% | SN12C renal 62.9% | UO-31 renal 44.8% | TK-10 renal 55.4% | ACHN renal 63% | CAKI-1 renal 59.3% | A498 renal 42.7% | CCRF-CEM leukemia 98.8% | MOLT-4 leukemia 81.5%

CNC(=O)c1cc(Oc2ccc3nc(NC(=O)Nc4ccc(Cl)c(Cl)c4)sc3c2)ccn1
inactive: SK-MEL-2 melanoma 80.8% | SN12C renal 57.3% | UO-31 renal 39.9% | TK-10 renal 66.3% | ACHN renal 70% | CAKI-1 renal 103% | A498 renal 93.6% | CCRF-CEM leukemia 42.5% | MOLT-4 leukemia 66.2%
active: EKVX NSCLC 8.47%

COc1ccc2cc(-c3ccc(-c4ccc(C(=N)N)s4)s3)ccc2c1
active: EKVX NSCLC 0.97% | SN12C renal -55.2% | CCRF-CEM leukemia -14% | MOLT-4 leukemia 1.6%
inactive: SK-MEL-2 melanoma 95.3% | UO-31 renal 36.6% | TK-10 renal 89.6% | ACHN renal 27% | CAKI-1 renal 88.8% | A498 renal 73.6%

CCN1C(=S)N(CC)C2C1NC(=S)N2/N=C/C=C/c1ccccc1OC (stereo not given)
inactive: SK-MEL-2 melanoma 46.7% | EKVX NSCLC 49.3% | SN12C renal 28.5% | UO-31 renal 43.5% | TK-10 renal 71.4% | ACHN renal 33.7% | CAKI-1 renal 34.1% | A498 renal 16.3% | CCRF-CEM leukemia 12.2% | MOLT-4 leukemia 17.7%

Cn1cc(-c2ccc3cc(-c4ccc(CC(=O)Nc5cc(C(C)(C)C)on5)cc4)cnc3c2)cn1
active: UO-31 renal 9.45% | ACHN renal -23% | A498 renal -4.2% | CCRF-CEM leukemia 3.44% | MOLT-4 leukemia 4.87%
inactive: SK-MEL-2 melanoma 18.9% | EKVX NSCLC 38.8% | SN12C renal 16.7% | TK-10 renal 43.9% | CAKI-1 renal 12.8%

C=CC(C)(O)CC/C=C(\CO)C(=O)OC1C(C)OC(O[C@](C)(C=C)CC/C=C(\CO)C(=O)O[C@H]2C[C@@]3(C(=O)OC4OC(CO)C(O)C(O)C4OC4OC(C)C(OC5OC(CO)C(O)C5O)C(OC5OC(CO)C(O)C(O)C5O)C4O)C(CC2(C)C)C2=CCC4[C@@]5(C)CC[C@H](OC6OC(COC7OC(C)C(O)C(O)C7OC7OCC(O)C(O)C7O)C(O)C(O)C6NC(C)=O)C(C)(C)C5CC[C@@]4(C)[C@]2(C)C[C@H]3O)C(O)C1O (stereo not given in full)
active: SK-MEL-2 melanoma -73.8% | EKVX NSCLC -6.51% | SN12C renal -30.1% | UO-31 renal -57.7% | TK-10 renal -83% | ACHN renal -87.7% | CAKI-1 renal -70% | A498 renal -81% | CCRF-CEM leukemia -17.1% | MOLT-4 leukemia -21.5%

CC(C)CSc1oc(-c2ccccc2)nc1S(=O)(=O)c1ccccc1
inactive: SK-MEL-2 melanoma 95.9% | EKVX NSCLC 88.8% | SN12C renal 95% | UO-31 renal 75.7% | TK-10 renal 65.6% | ACHN renal 89.9% | CAKI-1 renal 76.7% | A498 renal 84.9% | CCRF-CEM leukemia 86.9% | MOLT-4 leukemia 76.1%

NC(=S)N/N=C/c1cn(-c2ccccc2)nc1-c1cc2ccccc2oc1=O
inactive: SK-MEL-2 melanoma 39.2% | EKVX NSCLC 75.3% | SN12C renal 63.1% | UO-31 renal 50.7% | TK-10 renal 77.2% | ACHN renal 77.4% | CAKI-1 renal 44.1% | CCRF-CEM leukemia 53.7% | MOLT-4 leukemia 33.4%
active: A498 renal -6.2%

N#Cc1c(Nc2ccc(F)cc2)n[nH]c1-c1cccs1
inactive: SK-MEL-2 melanoma 117% | EKVX NSCLC 92.6% | SN12C renal 89.5% | UO-31 renal 74.1% | TK-10 renal 135% | ACHN renal 88.4% | CAKI-1 renal 88.9% | A498 renal 103% | CCRF-CEM leukemia 100% | MOLT-4 leukemia 103%

O=C(CCC(=O)c1nc2ncccc2[nH]1)NN1C(=O)CSC1c1ccc(Cl)cc1 (stereo not given)
inactive: SK-MEL-2 melanoma 106% | EKVX NSCLC 100% | SN12C renal 97% | UO-31 renal 70.7% | TK-10 renal 126% | ACHN renal 97.4% | CAKI-1 renal 84.2% | A498 renal 111% | CCRF-CEM leukemia 83.8% | MOLT-4 leukemia 106%

COc1ccc(/C(C)=C(\c2ccc(Cl)cc2)c2ccc(OCCN3CCCC3)cc2)cc1
inactive: SK-MEL-2 melanoma 40.6% | EKVX NSCLC 61.2% | SN12C renal 66.5% | UO-31 renal 35.2% | TK-10 renal 69.5% | ACHN renal 60.1% | CAKI-1 renal 24.4% | A498 renal 79.1% | CCRF-CEM leukemia 29.1% | MOLT-4 leukemia 23.4%

COc1ccc(-c2ccc(-c3ccc(C(=N)N)cn3)s2)cc1
active: CCRF-CEM leukemia 4.28%
inactive: SK-MEL-2 melanoma 104% | EKVX NSCLC 95.6% | SN12C renal 86.7% | UO-31 renal 81.2% | TK-10 renal 109% | ACHN renal 92% | CAKI-1 renal 87.9% | A498 renal 98.8% | MOLT-4 leukemia 49.1%

COC(=O)C1=C(C(=O)Nc2cccnc2)C2OC1(C(Cc1ccccc1)Oc1ccccc1)C1OC21 (stereo not given)
active: UO-31 renal -99.3% | TK-10 renal -8.69% | ACHN renal -99.2% | CCRF-CEM leukemia -23% | MOLT-4 leukemia -31.5%
inactive: SK-MEL-2 melanoma 93.5% | EKVX NSCLC 101% | SN12C renal 48.5% | CAKI-1 renal 57.4% | A498 renal 121%

O=C1CCC(C(=O)NN(c2ccccc2)c2ccccc2)N1 (stereo not given)
inactive: SK-MEL-2 melanoma 105% | EKVX NSCLC 102% | SN12C renal 97.8% | UO-31 renal 85.5% | TK-10 renal 82.8% | ACHN renal 103% | CAKI-1 renal 78% | A498 renal 103% | CCRF-CEM leukemia 22% | MOLT-4 leukemia 50%

O=c1nc(Nc2nc3ccccc3s2)[nH]c(=O)c2ccccc12
inactive: SK-MEL-2 melanoma 110% | EKVX NSCLC 95.2% | SN12C renal 98.6% | UO-31 renal 89.4% | TK-10 renal 119% | ACHN renal 89.8% | CAKI-1 renal 85.2% | A498 renal 77.4% | CCRF-CEM leukemia 106% | MOLT-4 leukemia 102%

Cn1cc(-c2csc(-c3cn(C)c4ccc(Br)cc34)n2)c2cnccc21
active: EKVX NSCLC -79.1% | SN12C renal -91.5% | UO-31 renal -89.9% | TK-10 renal -75.7% | ACHN renal -99.5% | CAKI-1 renal -82.2% | CCRF-CEM leukemia -38.1% | MOLT-4 leukemia -58.9%
inactive: SK-MEL-2 melanoma 47.7% | A498 renal 68.7%

O=C(O)C1CN(c2cccc(Cl)c2)N(c2cccc(Cl)c2)C1=O (stereo not given)
inactive: SK-MEL-2 melanoma 94.7% | EKVX NSCLC 96.9% | SN12C renal 89% | UO-31 renal 72.2% | TK-10 renal 105% | ACHN renal 95.6% | CAKI-1 renal 92.8% | A498 renal 110% | CCRF-CEM leukemia 107% | MOLT-4 leukemia 88.8%

COc1cc(C#Cc2ccc(=O)oc2C#Cc2ccccc2)cc(OC)c1OC
active: CCRF-CEM leukemia 3.76%
inactive: SK-MEL-2 melanoma 104% | EKVX NSCLC 115% | SN12C renal 16% | UO-31 renal 76.6% | TK-10 renal 134% | ACHN renal 89.3% | CAKI-1 renal 96.3% | A498 renal 119% | MOLT-4 leukemia 33.4%

COCCCOc1cc(C[C@@H](C[C@H](N)[C@@H](O)C[C@H](C(=O)NCC(C)(C)C(N)=O)C(C)C)C(C)C)ccc1OC
inactive: SK-MEL-2 melanoma 104% | EKVX NSCLC 92.6% | SN12C renal 104% | UO-31 renal 84.4% | TK-10 renal 109% | ACHN renal 101% | CAKI-1 renal 89.2% | A498 renal 103% | CCRF-CEM leukemia 110% | MOLT-4 leukemia 103%

From PubChem BioAssay (NCI)
